Results published in ChEMBL document CHEMBL4513146, “CO-ADD screening of Karazin Kharkiv National University (Ukraine) compounds”.
Potency and affinity values are given separately.

Columns and labels:
Staphylococcus aureus = details: Concentration 32 ug.mL-1;; ASSAY_TEST Inhibition of Bacterial Growth; detection method Absorption (OD600); MEDIA CAMHB; plate type 384well; NBS; CORNING #3640; time 18 hr
Escherichia coli = details: Concentration 32 ug.mL-1;; ASSAY_TEST Inhibition of Bacterial Growth; detection method Absorption (OD600); MEDIA CAMHB; plate type 384well; NBS; CORNING #3640; time 18 hr

| SMILES | Inhibition (Staphylococcus aureus) | Inhibition (Escherichia coli) |
| --- | --- | --- |
| Cc1cc(C)c(NC(=O)Cn2nc3ccc(SCc4ccc(Cl)cc4)nn3c2=O)c(C)c1 | -5.02% | -8.63% |
| COc1cccc(-c2noc(Cn3nc4ccc(-c5ccc(C)c(C)c5)nn4c3=O)n2)c1OC | 6.16% | -3.11% |
| Cn1c(=O)c2sccc2n2c(=O)n(CCOc3ccccc3)nc12 | -2.74% | -12.23% |
| Cc1c(Cl)cccc1NC(=O)Cn1nc2c(N3CCOCC3)nc3ccccc3n2c1=O | 6.58% | -0.44% |
| COc1cccc(Oc2nccn3c(=O)n(CC(=O)Nc4ccc(C(C)C)cc4)nc23)c1 | -2.58% | -7.16% |
| Cc1ccc(Cl)cc1N1CCN(C(=O)CCc2nnc3c4cc(-c5ccccc5)nn4ccn23)CC1 | 1.17% | -6.03% |
| COc1ccc(NC(=O)Cn2nc3ccc(SC(C)(C)C)nn3c2=O)cc1Cl | -0.4% | -6.93% |
| Cc1cc(C)c(NC(=O)Cn2nc3ccc(SC(C)(C)C)nn3c2=O)c(C)c1 | 11.62% | -0.74% |
| CC(C)CCNC(=O)Cn1nc2n(Cc3ccco3)c(=O)c3sccc3n2c1=O | 8.27% | 0.93% |
| CCCN(C)c1nccn2c(=O)n(CC(=O)Nc3cccc(C(F)(F)F)c3)nc12 | 6.48% | 3.02% |
| Cc1ccc(-n2ccn3c(SCC(=O)N4CCN(c5ccc(F)cc5)CC4)nnc3c2=O)cc1C | 15.71% | -2.64% |
| CC(C)Cn1c(=O)c2sccc2n2c(=O)n(CC(=O)NC(C)C)nc12 | -11.46% | 2.58% |
| O=C(Cn1nc2c(N3CCOCC3)nc3ccccc3n2c1=O)NCc1ccccc1Cl | -2.26% | -4.63% |
| COc1cccc(-n2ccn3c(SCC(=O)Nc4ccccc4F)nnc3c2=O)c1 | 8.86% | -8.93% |
| COc1ccc(CCn2c(=O)c3sccc3n3c(=O)n(CC(=O)c4ccccc4)nc23)cc1OC | 14.35% | 3.29% |
| CCc1ccccc1Sc1nccn2c(=O)n(CC(=O)N3CCN(c4ccccc4)CC3)nc12 | -10.72% | -11.22% |
| O=C(CSc1nnc2c(=O)n(-c3ccc(F)cc3)ccn12)c1ccccc1Cl | 19.94% | -2.26% |
| Cc1nnc2c(=O)n(CC(=O)Nc3ccc(C(C)C)cc3)c3ccccc3n12 | 18.68% | -2.69% |
| COc1ccc(NC(=O)Cn2nc3c(Oc4cccc(OC)c4)nccn3c2=O)cc1 | 14.33% | -3.37% |
| CCOc1ccc(-n2ccn3c(SCC(=O)Nc4cccc(Cl)c4)nnc3c2=O)cc1 | -0.75% | 2.43% |
| O=c1c2sccc2n2c(=S)[nH]nc2n1CC1CCCO1 (configuration not stated) | 3.07% | -0.32% |
| CSc1cccc(NC(=O)Cn2nc3ccc(-c4ccccc4)nn3c2=O)c1 | -12.73% | -15.49% |
| COc1ccc(-c2cc3c4nnc(CCC(=O)NCc5ccc6c(c5)OCO6)n4ccn3n2)cc1 | -1.19% | 5.34% |
| O=C(Cn1nc2c3c4c(sc3ncn2c1=O)CCCC4)Nc1ccc2c(c1)OCO2 | -0.05% | -3.47% |

| SMILES | Inhibition (Staphylococcus aureus) | Inhibition (Escherichia coli) |
| --- | --- | --- |
| Cc1cc2nn(CC(=O)Nc3cc(F)ccc3C)c(=O)n2c(Nc2ccc(F)c(C)c2)n1 | 9.03% | -0.59% |
| O=c1c2nn(Cc3ccc([N+](=O)[O-])cc3)c(=O)n2ccn1-c1ccccc1 | 12.75% | -1.5% |
| Cc1nnc2ccc(S(=O)(=O)N(Cc3ccccc3F)c3ccc(F)cc3)cn12 | -2.33% | -7.33% |
| O=C(CSc1nnc2c3cc(-c4ccc(F)cc4)nn3ccn12)Nc1ccccc1C(F)(F)F | -6.75% | -13.58% |
| O=C(CSc1nnc2n(CC3CCCO3)c(=O)c3sccc3n12)Nc1ccc(F)cc1Cl (configuration not stated) | -6.42% | -12.15% |
| CC(C)(C)Sc1ccc2nn(CC(=O)N3CCN(c4ccc(F)cc4)CC3)c(=O)n2n1 | 4% | 5.62% |
| COc1ccc(NC(=O)Cn2nc3c(N4CC(C)CC(C)C4)nccn3c2=O)c(OC)c1 (configuration not stated) | 18.35% | 1.24% |
| C=Cc1ccc(CN(c2ccc(F)c(F)c2)S(=O)(=O)c2cccn3cnnc23)cc1 | -2.72% | -13.7% |
| CCCn1c(=O)c2sccc2n2c(CCC(=O)NCCC34CC5CC(CC(C5)C3)C4)nnc12 | 0.48% | -2.55% |
| Cc1ccc(-n2ccn3c(SCC(=O)c4c[nH]c5ccccc45)nnc3c2=O)cc1C | 8.58% | 3.16% |
| Cc1ccccc1CSc1nnc2c(=O)n(-c3ccc(F)c(F)c3)ccn12 | 12.28% | -1.52% |
| O=C(CCc1nnc2c3cc(-c4ccccc4)nn3ccn12)N1CCN(C(=O)c2ccco2)CC1 | 7.4% | 0.93% |
| COc1cc(NC(=O)Cn2nc3c4c5c(sc4ncn3c2=O)CCCC5)cc(OC)c1 | -0.84% | -8.54% |
| COc1ccc(OC)c(NC(=O)Cn2nc3c(SCc4ccc(Cl)cc4)nccn3c2=O)c1 | -7.47% | -4.33% |
| Cc1nnc2c(S(=O)(=O)N(Cc3ccccc3)c3ccc(C(C)C)cc3)cccn12 | 6.07% | -2.4% |
| O=C(CSc1nc2ccccc2n2cnnc12)N1CCN(c2ccc(F)cc2)CC1 | 13.82% | 1.79% |
| Cc1nnc2ccc(S(=O)(=O)N(Cc3cccc(F)c3)c3ccc(F)cc3)cn12 | -0.57% | -11.39% |
| CCOc1ccc(-n2ccn3c(SC(CC)C(=O)Nc4cc(F)ccc4F)nnc3c2=O)cc1 (configuration not stated) | 7.7% | -0.34% |
| COCCCNC(=O)CSc1nnc2c(=O)n(Cc3ccc(F)cc3)ccn12 | 10.54% | -1.15% |
| Cc1ccc(NC(=O)Cn2nc3c(Oc4ccccc4C)nccn3c2=O)cc1F | 8.06% | -0.85% |
| COc1ccccc1N1CCN(C(=O)Cn2nc3c(Oc4ccc(C)cc4)nccn3c2=O)CC1 | 6.41% | 0.36% |
| COc1ccc(N(Cc2ccccc2F)S(=O)(=O)c2ccc3nnc(C)n3c2)cc1 | 8.97% | -7.31% |
| CC(C)c1nnc2c(=O)n(CC(=O)Nc3ccc(Br)cc3F)c3ccccc3n12 | 7.11% | 1.53% |
| CCOC(=O)c1ccc(NC(=O)Cn2nc3c(Oc4ccccc4)nccn3c2=O)cc1 | -0.24% | -4.26% |

| SMILES | Inhibition (Staphylococcus aureus) | Inhibition (Escherichia coli) |
| --- | --- | --- |
| COc1ccccc1-n1ccn2c(SCc3ccc(C)cc3)nnc2c1=O | 4.53% | -10.18% |
| COc1ccc(NC(=O)c2ccc3nn(CC(=O)Nc4ccc5c(c4)OCCO5)c(=O)n3c2)cc1 | 0.27% | -8.29% |
| COc1ccc(-c2cc3c4nn(CC(=O)Nc5cc(OC)cc(OC)c5)c(=O)n4ccn3n2)cc1 | -11.7% | -10.82% |
| COC(=O)c1sccc1NC(=O)Cn1nc2c(Oc3ccc(C)cc3)nc3ccccc3n2c1=O | 6.43% | 0.18% |
| Cc1c(Cl)cccc1NC(=O)Cn1nc2c(SCc3ccccc3)nccn2c1=O | 2.18% | -6.95% |
| CCc1nnc2ccc(S(=O)(=O)N(Cc3cccc(F)c3)c3ccc(OC)cc3)cn12 | 7.39% | -21.14% |
| N#CCn1nc2n(Cc3ccccc3)c(=O)c3ccccc3n2c1=O | 14.89% | 2.96% |
| CCOc1ccc(-n2ccn3c(SCC(=O)Nc4ccc(C)cc4)nnc3c2=O)cc1 | 15.66% | 2.17% |
| CC(C)c1nnc2c(=O)n(CC(=O)Nc3ccc4c(c3)OCO4)c3ccccc3n12 | -1.02% | -3.49% |
| O=S(=O)(c1ccc2nncn2c1)N(Cc1cccc(F)c1)c1ccc2c(c1)OCCO2 | 1.17% | -4.29% |
| Cc1ccc(-n2ccn3c(=O)n(Cc4ccccc4Cl)nc3c2=O)cc1C | 0.51% | -7.32% |
| COc1ccc(NC(=O)Cn2nc3ccc(SCc4ccc(Cl)cc4)nn3c2=O)cc1Cl | -4.58% | -11.11% |
| Cc1ccc(NC(=O)Cn2nc3ccc(SCc4ccc(Cl)cc4)nn3c2=O)c(C)c1 | -11.8% | -8.79% |
| C=Cc1ccc(CN(c2ccc3c(c2)OCO3)S(=O)(=O)c2ccc3nncn3c2)cc1 | 3.79% | -6.77% |
| Cc1cccc(CN(c2cccc(Cl)c2)S(=O)(=O)c2cccn3c(C)nnc23)c1 | 9.05% | -5.75% |
| COc1ccccc1-n1ccn2c(SCC(=O)Nc3ccc4c(c3)OCCO4)nnc2c1=O | 18.21% | -1.11% |
| COc1cccc(CN(c2ccc(F)c(F)c2)S(=O)(=O)c2ccc3nncn3c2)c1 | -3.79% | -13.18% |
| Cc1cccc(C)c1NC(=O)CSc1nnc2c3cc(-c4ccc(F)cc4)nn3ccn12 | -13.2% | -12.65% |
| O=C(Cn1nc2c(Sc3ccccc3)nccn2c1=O)Nc1ccc2c(c1)OCO2 | -26.09% | 0.44% |
| CCCCOc1ccc(-c2cc3c4nnc(SCC(=O)Nc5ccc(CC)cc5)n4ccn3n2)cc1 | -9.56% | -11.54% |
| O=C(Cn1nc2c(SC3CCCCC3)nccn2c1=O)Nc1ccccc1F | 2.83% | -6.05% |
| COc1cc(NC(=O)CSc2nnc3c(=O)n(-c4ccccc4)ccn23)cc(OC)c1 | 14.02% | 0.85% |
| COc1cccc(-n2ccn3c(SCC(=O)Nc4ccc(Cl)cc4)nnc3c2=O)c1 | 16.43% | -13.45% |
